# Measured values taken from the OligoGym collection.
# Target: DNTTIP1
# Assay: pooled miR-30 sensor sort-seq; sequence = guide strand
# Details: shRNA
# Further: reference of the scale not given here.
row,Sequence,sensor-assay potency score (higher = more potent)
1,TTTCAATTCCTCTAGCTTCAGA,-0.665
2,TAGAACCACATGCTAGTCTGGG,-0.495
3,TATACTTTCTCATCTTCTCCAC,0.0054
4,TGAAACTTGTTGTCATCTGTGA,0.435
5,TGAGTCACTACAAACTCGCTCA,-0.249
6,TACTTGTTGAAGACAGTCTGGA,0.302
7,TTCCTCTAGCTTCAGATCCAGG,-1.66
8,TTGGTTTCCATACCATGCCGGC,-0.684
9,TTTGGTTTCCATACCATGCCGG,-0.318
10,TTGATGTAGATTCTTCCTCTGG,-0.475
11,TTTATCATTATGTTCCAAGGGT,0.164

# Target: DOCK11
# Assay: as above
# Details: shRNA
row,Sequence,sensor-assay potency score (higher = more potent)
1,TTCAATATTGCTATCATCGTAG,0.383
2,TAAACTGTCGGTGTTGATCTGA,0.463
3,TTCTCTTCCAACAAGTATGTGG,-0.568
4,TTGATCTTCTTTAATTAGCCGC,-0.638
5,TTTTGTATGCATAACTTCCAGA,-0.169
6,TTCACTATAATGGACATCCATC,-1.02
7,TTCTTGAACTAAACTGTCGGTG,-0.436
8,TGATCTTAGATAACTATCCAAG,-1.04
9,TTGAACTAAACTGTCGGTGTTG,-0.114
10,TTTCTTGAACTAAACTGTCGGT,0.142
11,TTTAGCTGTCCTGTGCACCTTC,0.773
12,TTGCTTTATGCAACCAGCCTTG,-0.849
